Compound activity: PubChem BioAssay, NMMLSC
LAP4 TOR yeast – alters LAP4-GFP fluorescence in TOR pathway yeast screen; S. cerevisiae LAP4-GFP multiplex, flow cytometry GFP, 3 h; median GFP as percent of DMSO wells; GFP response vs DMSO, % at 10 µM; actives 0.34% (n = 320,000); AID 2023;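 active = GFP response vs DMSO above a set limit, about the screen mean plus 3 SD, cut at about 150% in these data; inconclusive = under 70 cell events counted for the yeast strain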
CIT2 TOR yeast – modulators of TOR pathway CIT2-GFP in S. cerevisiae. GFP response vs DMSO, % at 10 µM. actives 0.065% (n = 320,000). S. cerevisiae CIT2-GFP strain, flow cytometry, 3 h; 100 means same as DMSO wells;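 active = GFP response relative to DMSO above a set limit, near the screen mean plus 3 SD, cut at about 150% in these data; inconclusive = Fewer than 70 cells measured for a yeast strain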;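 also: ratio of well median GFP fluorescence to mean of DMSO wells on the plate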
AGP1-GFP MLPCN – alters AGP1-GFP fluorescence in TOR pathway yeast screen | S. cerevisiae AGP1-GFP multiplex flow cytometry, 3 h; GFP as percent of DMSO wells | GFP response vs DMSO, % at 10 µM | actives 0.02% (n = 320,000) | AID 2066;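 active = GFP response relative to DMSO above a set limit, near screen average plus 3 SD, cut at about 150% in these data; inconclusive = fewer than 70 cells counted for the yeast strain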;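 also: median GFP channel fluorescence of the gated AGP1 strain per well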
MEP2-GFP yeast – yeast TOR pathway MEP2-GFP modulation | S. cerevisiae MEP2-GFP strain, flow cytometry GFP, 3 h; 100% = DMSO control level | GFP response vs DMSO, % at 10 µM | actives 0.51% (n = 330,000) | AID 2016;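 active = GFP response versus DMSO above a set limit, roughly screen mean plus 3 SD, cut at about 180% in these data; inconclusive = fewer than 70 cells counted for a yeast strain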;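 also: median GFP fluorescence of the barcode-gated MEP2-GFP cells per well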
RPL19A-GFP yeast – yeast TOR pathway RPL19A-GFP modulation | percent response vs DMSO, % at 10 µM | S. cerevisiae RPL19A-GFP strain, flow cytometry, 3 h; stronger effect = lower value | actives 0.3% (n = 330,000) | AID 2025;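 active = percent response vs DMSO below 50%; inconclusive = fewer than 70 events counted for the yeast strain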;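 also: median channel GFP fluorescence of the barcoded RPL19A-GFP strain; ratio of sample median GFP to plate DMSO average so 100% = DMSO; lower means less RPL19A-GFP as with rapamycin TOR inhibition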
Efflux pump inh – inhibitors of Candida antifungal efflux pumps expressed in yeast | AID 485275 | inhibition, % at 10 µM | S. cerevisiae Candida pump triplex, Nile Red efflux | actives 0.44% (n = 330,000);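 active = plate passing quality check with inhibition over a set limit, or well fluorescence over plate mean plus 4 SD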;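 also: Nile Red retained in pooled yeast measured as flow cytometry median fluorescence; 0% = buffer negative control and 100% = Enniatin B positive control; higher means more Nile Red kept so more efflux inhibition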
Active calls of the source: *; ? = inconclusive; / = no result shown; [ ] = dose if it differs, or a comment. Compounds with a hit are over-represented: about 1.3% of the library has one in this group of screens.

SMILES	LAP4 TOR yeast	CIT2 TOR yeast	AGP1-GFP MLPCN	MEP2-GFP yeast	RPL19A-GFP yeast	Efflux pump inh
O=C(NCc1ccncc1)C12CC3CC(CC(Cl)(C3)C1)C2	145.4	83.5	96.1	224.8*	90.8	0.2
Cn1nc(C(=O)N2CCOCC2)c([N+](=O)[O-])c1C(=O)N1CCOCC1	103.6	110.9	108.0	112.6	109.8	-0.1
Nc1c(C(=O)O)sc2nc3c(cc12)CCCC3	112.5	99.2	113.4	99.1	98.9	-0.2
CCc1ccc2c(c1)C1(NN=C(c3ccc(C)cc3)S1)C(=O)N2 (stereo not given)	84.4	?	15.3	92.4	40.1*[may fluoresce violet]	0.1
O=c1ccc2c(-c3ccccc3)c3ccc(O)cc3oc-2c1	101.2	112.2	90.1	121.2	103.4	0.4
COc1ccc(C(=O)Nc2c(N)nc[nH]c2=O)cc1	/	/	/	181.5*	65.5	0.0
CCC(C)NC(=O)Nc1ccc2c(c1)N(C)C(=O)c1ccccc1S2 (stereo not given)	91.1	?	?	187.8*[may fluoresce violet]	60.6	-0.1
Cc1c(CCO)c(=O)[nH]n1S(=O)(=O)c1ccc([N+](=O)[O-])cc1	102.1	155.6*[may fluoresce green]	115.1	103.1	92.3	-0.2
CC(=O)c1sc2nc(C)c3c(c2c1N)CCCC3	167.2*	55.2	106.8	96.1	68.6	0.2
COC(=O)Cc1ccc(OCc2ccc(Cl)nc2)cc1	163.0*	57.4	75.5	73.8	75.3	-0.4
O=C(Cc1ccc(O)cc1)NC1CCCCCC1	?	?	?	?	41.6*[may fluoresce violet]	0.3
COc1cc(OC)cc(-n2c3nc4ccccc4nc3c3c(=O)n(CC4CCCO4)cnc32)c1 (stereo not given)	94.7	107.6	102.7	103.5	101.9	1.1*
O=C(c1cc2ccccc2oc1=O)N1CCCC1	96.4	87.7	92.4	90.3	95.3	0.1
COc1ccc(NC(=O)c2cccc3c2C(=O)N(C2CCCCC2)C3)cc1	96.1	91.8	96.7	99.1	95.2	0.3
Cc1ccc(CCN2CC(C(=O)NCCCN3CCCCCC3)CC2=O)cc1 (stereo not given)	103.3	?	/	184.4*[may fluoresce violet]	60.5	0.1
CC(=O)Nc1cccc(NS(=O)(=O)c2cn(C)c(=O)n(C)c2=O)c1	102.0	101.5	101.4	94.3	97.8	-0.1
CC(=O)n1cc(Nc2ccc([N+](=O)[O-])cc2)c2ccccc21	114.7	100.0	94.0	98.9	104.6	0.0
Cc1cccc(C(=O)N2CCN(c3ncnc4c3cnn4-c3ccccc3)CC2)c1	114.2	106.2	/	106.8	107.1	0.0
COc1cccc(NC(=O)/C=C/c2ccc([N+](=O)[O-])cc2)c1	113.2	105.5	20.8	193.1*	70.4	0.0
CCCOc1c(Br)cc(C2C3=C(CCCC3=O)N(CC)C3=C2C(=O)CCC3)cc1OC	103.7	94.3	98.3	100.3	93.7	0.0
COc1ccc(/C=C2\C(=O)ON=C2c2ccccc2)cc1OC	99.9	105.3	103.9	112.0	105.2	-0.1
COCC(=O)Nc1ccc(S(=O)(=O)Nc2ccccn2)cc1	102.9	103.3	107.0	103.0	103.9	0.0
Cc1cc(C)cc(OCC(O)Cn2nc(C)cc2C)c1 (stereo not given)	107.6	105.6	109.5	115.8	108.8	0.2
Cc1nnc(N2C(=O)c3cccc4c([N+](=O)[O-])ccc(c34)C2=O)s1	116.2	106.1	81.8	149.5	102.2	2.1*
Cc1c(C(=O)NCCSCc2cccc(C(F)(F)F)c2)cnn1-c1ccc(F)cc1	152.6*	66.0	16.7	95.8	71.1	-0.2
O=C1OCCN1C(=O)[C@H]1[C@H](c2ccc(F)cc2)C(c2ccc(F)cc2)=NN1c1ccc(Br)cc1	130.3	?	15.6	383.1*[may fluoresce violet]	91.7	-0.1
COCC(C)N=C1NN=C(c2cc(C)n(Cc3ccccc3Cl)c2C)CS1 (stereo not given)	94.8	104.5	105.1	100.3	105.7	0.0
COc1ccc(OC)c(C2C(C(=O)Nc3nc4ccccc4s3)=C(C)NC3=C2C(=O)CCC3)c1 (stereo not given)	100.1	72.3	39.2	183.0*	78.6	0.1
Cc1cc(C)[n+](C)n1CC(O)Cn1c2ccccc2c2ccccc21 (stereo not given)	98.0	100.7	98.0	98.6	100.6	0.1
CCN(c1ccccc1)S(=O)(=O)c1nnc(NC(=O)C(C)C)s1	59.6	?	?	337.8*[may fluoresce violet]	21.9*[may fluoresce violet]	-0.1
